Tau fibril FP = qHTS for Inhibitors of Tau Fibril Formation, Fluorescence Polarization; Microtubule-associated protein tau (Homo sapiens), P10636; K18 P301L tau heparin fibrillization, Alexa594 FP, 6 h; Potency, µM (titrated, usually from 57.7 µM), without a hit: top-dose activity, negative = inhibition, hits mostly inhibitors; actives 0.39% (n = 280,000); AID 1468, 2008; note: nearly all actives have a fitted effect of over 55% in size
Target sequence (P10636 561-689 P618L limits assumed): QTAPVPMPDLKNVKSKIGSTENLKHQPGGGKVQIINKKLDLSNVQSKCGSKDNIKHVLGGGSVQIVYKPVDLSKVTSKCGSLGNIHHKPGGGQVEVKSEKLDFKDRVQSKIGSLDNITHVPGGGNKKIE
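Quantitative HTS format: compounds meet 15 uM recombinant K18 P301L tau and Alexa 594-tau tracer in 100 mM sodium acetate pH 7; 20 uM heparin triggers fibrillization at 37 C over 6 hr; FP gives the signal.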
Tau fluor cs = Counterscreen qHTS for Inhibitors of Tau Fibril Formation, Fluorescence Polarization. AID 1463, 2008. actives 0.93% (n = 280,000). tau K18 P301L Alexa594 fluorescence, heparin fibrillization. Potency, µM (doses to about 57.7 µM), for the others: top-dose activity change, negative = decrease; note: nearly all actives have a fitted effect of over 55% in size
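Human tau K18 P301L (15 uM unlabeled, 0.24 uM Alexa 594-labeled) in 100 mM sodium acetate pH 7 with 20 uM heparin, 6 hr at 37 C. ThT 30 uM added, 1 hr ambient; Alexa 594 FP and total fluorescence read at 555/632 nm.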
NPSR antagonist = qHTS Assay for Antagonists of the Neuropeptide S Receptor: cAMP Signal Transduction. Q6W5P4. CHO-NPSR cells, cAMP TR-FRET, antagonist mode. Potency, µM (series often up to 38.3 µM), inactives show at the highest dose activity change, negative = inhibition, hits mostly inhibitors. actives 1% (n = 220,000). AID 1461, 2008; note: nearly all actives have a fitted effect of over 50% in size
HPGD inh = qHTS Assay for Inhibitors of HPGD (15-Hydroxyprostaglandin Dehydrogenase). purified HPGD, NADH fluorescence kinetic, PGE2 substrate. Potency, µM, for the others: at the highest dose activity change, negative = inhibition, hits mostly inhibitors. actives 4.3% (n = 150,000). 15-hydroxyprostaglandin dehydrogenase [NAD(+)] (Homo sapiens), P15428; active = well fitted inhibition curve with a large enough effect, not every such curve was filed as active; inconclusive = small, poorly fitted or top-dose-only effect, or another doubt; inactive = no such curve, though single readings can be large or run the other way
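20 nM HPGD preincubated 15 min at room temperature with compound in 50 mM Tris-HCl pH 8, 0.01% Tween 20. Started with 1 mM NAD+ and 30 uM prostaglandin E2; NADH fluorescence (360/450 nm) read 5 times over 30-s intervals, last minus first.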
ALDH1A1 inh = qHTS Assay for Inhibitors of Aldehyde Dehydrogenase 1 (ALDH1A1); Aldehyde dehydrogenase 1A1 (Homo sapiens), P00352; Purified ALDH1A1, NADH fluorescence, propionaldehyde substrate; Potency, µM (doses to about 75.3 µM), without a hit: at the highest dose activity, negative = inhibition, usual class: inhibitors; actives 7.3% (n = 220,000); active = well fitted inhibition curve with a large enough effect, not every such curve was filed as active; inconclusive = small, poorly fitted or top-dose-only effect, or another doubt; inactive = no such curve, though single readings can be large or run the other way;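 note: plate controls were no enzyme wells and a reference inhibitor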
Target sequence (P00352 whole entry, looked up): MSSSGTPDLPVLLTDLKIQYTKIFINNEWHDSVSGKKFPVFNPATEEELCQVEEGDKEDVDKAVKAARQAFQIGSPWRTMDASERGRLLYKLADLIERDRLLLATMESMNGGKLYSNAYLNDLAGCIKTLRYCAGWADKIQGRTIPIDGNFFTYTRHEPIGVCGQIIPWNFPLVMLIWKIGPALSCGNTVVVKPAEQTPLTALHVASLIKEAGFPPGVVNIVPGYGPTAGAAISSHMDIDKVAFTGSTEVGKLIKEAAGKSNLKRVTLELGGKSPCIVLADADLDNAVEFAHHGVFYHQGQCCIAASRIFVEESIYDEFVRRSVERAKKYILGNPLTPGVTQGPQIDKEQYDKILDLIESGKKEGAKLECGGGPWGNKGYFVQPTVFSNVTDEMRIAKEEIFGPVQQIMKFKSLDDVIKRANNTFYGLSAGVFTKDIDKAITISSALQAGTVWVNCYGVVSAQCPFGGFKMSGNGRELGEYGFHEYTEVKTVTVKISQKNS
Tau ThT inhib = qHTS for Inhibitors of Tau Fibril Formation, Thioflavin T Binding; Microtubule-associated protein tau (Homo sapiens), P10636; recombinant tau K18 P301L, heparin-induced fibrillization, ThT fluorescence; Potency, µM (top dose mostly 57.4 µM), without a hit: at the top dose activity, negative = inhibition, most hits filed as inhibitors; actives 2.1% (n = 270,000); AID 1460, 2008; note: nearly all actives have a fitted effect of over 55% in size
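Fibril formation assay: tau K18 P301L at 15 uM with trace Alexa 594 label, heparin inducer 20 uM, pH 7 sodium acetate buffer, 37 C for 6 hr; endpoint ThT signal.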
The depositor's hits bear a star; ? = inconclusive; . = no result given; [ ] = remark or other dose. Most compounds without a hit are left out; they make up all but 9.5% or so of the library. Unless noted, calls come from the whole dose curve; as a rule, active = well fitted curve in the direction sought with a large enough effect; inconclusive = small, poorly fitted or top-dose-only effect, or another doubt; inactive = no such curve, though single readings can be large; an effect the other way counts as inactive or inconclusive. Unless noted, % is set by controls: 0 for no effect and ±100 for the full control effect; potency is the fitted concentration of half-maximal effect.

SMILES	Tau fibril FP	Tau fluor cs	NPSR antagonist	HPGD inh	ALDH1A1 inh	Tau ThT inhib
COC(=O)C1=C(C(=O)OC)[C@@H]2N(Cc3ccccc3)c3ccccc3[C@@]23C[C@@H](C(=O)OC)N(S(=O)(=O)c2cccs2)C3=N1	2.1%[11.6 µM]	-11.9%[11.6 µM]	.	-12.2%	-13.6%[13.5 µM]	-6.5%[11.5 µM]
N#CC1=C2SCN(C3CCCCC3)CN2C(=O)CC1c1c(F)cccc1Cl (stereo unspecified)	?	-18.8%	.	.	.	31.6µM*
CCOc1ccccc1-n1c(C)cc(C=O)c1C	-1.4%	-4.1%	-9.8%	.	?	-6.0%
CCCNC(=O)c1ccc(CN2CCc3ccccc3C2)cc1	8.8%	6.0%	2.9%[46.1 µM]	-28.5%	-2.6%	7.3%
Cc1nnc(NC(=O)c2cccc(S(=O)(=O)N3CCc4ccccc43)c2)s1	4.8%	-28.5%	1.58µM*	-7.4%	10.5%	-8.7%
Cc1ccc(-n2nnnc2SCC(=O)Nc2ccc3c(c2)OCCO3)cc1C	-9.2%	-29.0%	-5.8%[46.1 µM]	-6.0%	?	-4.4%
CCC(Sc1nc2ccncc2[nH]1)C(=O)Nc1ccc(F)cc1 (stereo unspecified)	-8.6%	-6.6%	.	.	.	1.1%
Oc1ccccc1-c1cc(C(F)(F)F)[nH]n1	-5.7%	-2.9%	1.0%	.	.	.
Cc1ccc(-c2cc(C(=O)Nc3ccc(S(=O)(=O)Nc4onc(C)c4C)cc3)c3ccccc3n2)cc1	-1.1%	-21.2%	-40.1%	.	?	?
O=C(CCCn1c(=S)[nH]c2ccccc2c1=O)NC1CCCC1	-5.5%	-5.1%	1.7%[46.1 µM]	14.1µM*	?	-5.0%
CC(=O)Nc1ccc(OCCC[n+]2ccccc2)cc1	1.9%	7.4%	-0.3%	.	2.51µM*	13.6%
COc1ccc2nc(S(=O)Cc3ncc(C)c(OC)c3C)[nH]c2c1 (stereo unspecified)	?	-24.5%	-53.7%	28.2µM*	-2.0%[20.9 µM]	31.6µM*
CN(C)S(=O)(=O)c1ccc(C(=O)Nc2ccccc2SCCC#N)cc1	-7.2%	-17.4%	-31.3%	.	15.8µM*	-14.9%
O=C(COc1ccccc1)N(Cc1cccnc1)c1nc2ccc(Cl)cc2s1	-13.9%	-18.5%	.	.	.	-1.1%
COc1ccc(S(=O)(=O)NCC(c2cccnc2)N2CCN(c3ccccc3)CC2)cc1C (stereo unspecified)	4.0%	-17.0%	-21.5%[46.1 µM]	-16.3%	12.6µM*	-26.8%
COc1ccccc1NC(=O)Cn1c(=O)n(-c2cccc(Cl)c2)c(=O)c2sc3ccccc3c21	-20.1%	-13.3%	.	.	.	16.8%
CCOC(=O)C1=C(C)c2ccccc2OC1(CC)C(=O)OCC (stereo unspecified)	8.9%[81.3 µM]	-13.3%[81.3 µM]	.	-11.4%	1.1%	-14.0%[81.4 µM]
COc1cccc(NC(=O)c2c(C)oc3nc(C)nc(N4CCCC4)c23)c1	3.3%	-14.7%	.	.	.	-9.9%
O=C(C1CCN(S(=O)(=O)N2CCC3(CC2)OCCO3)CC1)N1CCCCC1	1.4%	-4.1%	13.3%	15.8µM*	1.5%	-4.3%
COc1ccc(/C=N\NC(=O)c2cc(O)c(O)c(O)c2)cc1CN1CCN(c2ccc(F)cc2)CC1	-0.5%	?	7.4%	-23.3%	12.6µM*	?
O=C(CSc1ccc(-c2cccs2)nn1)NCc1ccccc1Cl	-2.5%	-6.4%	-2.8%[46.1 µM]	31.6µM*	0.3%	-1.7%
CC(/C=N/NC(=O)CNc1n[nH]c(=O)[nH]c1=O)c1ccccc1 (stereo unspecified)	-10.4%	2.2%	-15.6%	.	.	-0.3%
CCCOc1ccc(NC(=O)C2CC(=O)N3CCCN=C3S2)cc1 (stereo unspecified)	-3.4%	-3.6%	-1.3%[46.1 µM]	-13.9%	2.82µM*	-11.5%
COCCN1C(=O)c2ccccc2C(C(=O)N2CCN(c3ccccc3)CC2)C1c1ccc(F)cc1 (stereo unspecified)	-10.5%	-8.6%	-14.4%[46.1 µM]	-6.7%	5.3%	-11.7%
COc1ccccc1N1C(=O)C(Cl)=C(Nc2ccccc2O)C1=O	28.2µM*	?	-13.6%	.	12.6µM*	12.6µM*
SMILES	Tau fibril FP	Tau fluor cs	NPSR antagonist	HPGD inh	ALDH1A1 inh	Tau ThT inhib
COc1ccc2[nH]c3c(=O)n(CCCCC(=O)N4CCCC4)c(=S)[nH]c3c2c1	-2.3%	-16.9%	-18.5%[46.1 µM]	4.47µM*	-7.2%	-20.6%
Cc1ccc2c(c1)cc(CN(Cc1ccc3c(c1)OCO3)C(=O)c1cnccn1)c1nnnn12	0.6%	-16.7%	?	-7.0%	?	-6.7%
CC(NC(=O)C1CCC1)c1ccc2c(c1)OCO2 (stereo unspecified)	-0.8%	7.4%	-5.3%[46.1 µM]	20µM*	8.6%	6.2%
CC1Cc2ccccc2N1C(=O)CO/N=C/c1ccccc1OC(F)F (stereo unspecified)	-3.9%	-15.9%	-55.5%	-18.2%	?	-13.3%
O=C(N/N=C1\CCc2ccccc21)c1ccccc1O	-8.6%	-12.9%	-17.5%[46.1 µM]	-11.3%	5.4%	?
COc1ccc(S(=O)(=O)O/N=C2\CCSc3ccc(C)cc32)cc1	-7.3%	-9.7%	-6.5%[46.1 µM]	-7.3%	7.08µM*	-2.0%
CCC(=O)Oc1c(Sc2ccc(Cl)cc2)c(C)nn1-c1ccccc1	?	-29.6%	.	.	.	22.4µM*
CN(C)S(=O)(=O)c1ccc(S(=O)(=O)Nc2ccc3c(c2)oc2ccccc23)cc1	?	-29.7%	3.6%[46.1 µM]	-11.6%	12.6µM*	12.2%
c1cncc(-c2nccc(NCc3cccs3)n2)c1	.	.	.	.	11.2µM*	.
CCOC(=O)CSc1nc2sc3c(c2c(=O)[nH]1)CCCC3	-1.7%	-5.8%	-24.2%[46.1 µM]	15.8µM*	0.3%	-8.2%
c1ccc2c(c1)CCN(C1=Nc3cccc4cccc1c34)C2	-14.0%	-13.8%	-57.5%	.	-9.0%	15.8µM*
CCCCOc1ccc(C(=O)Nc2ccc3c(c2)CCCN3C(=O)c2cccs2)cc1	6.8%	-15.4%	.	.	.	?
N#CC(CC(=O)O)=C(c1ccccc1)c1ccccc1	.	.	.	-25.0%	4.0%[13.5 µM]	.
O=C(O)c1ccc(N/N=C/c2cn(Cc3ccccc3F)c3ccccc23)cc1	-0.3%	?	-54.2%	.	.	14.1µM*
COc1c(N)c2ccccc2[nH]c1=O	-5.6%	-5.9%	-11.5%[46.1 µM]	-17.8%	?	-0.2%
CC(=O)Nc1ccc(/C=N/N2CCCCC2)cc1	2.1%	-6.9%	6.1%	.	-2.9%	-10.8%
O=C(NC(c1ccccc1)c1ccccn1)c1cccc([N+](=O)[O-])c1 (stereo unspecified)	-0.5%	-5.8%	-24.7%	.	14.1µM*	4.1%
CNC(=O)Nc1cccc(-c2ccnc(C)n2)c1	-4.2%	-7.4%	-4.4%[7.67 µM]	.	.	-4.0%

Screening results as filed in PubChem BioAssay.
